From the supplement of paper PMC9948646

These compounds were tested on gramicidin D channels in DC22:1PC lipid vesicles (bilayer-modifying potency) (assay: initial Tl+ fluorescence quench rate relative to no-drug control (NormRate, gramicidin monomer-dimer shift) (ratio (fold of control)); higher = stronger bilayer-modifying effect (equilibrium shifted toward conducting dimers), active = 1.5 or more). Conditions: 10 µM; lipid concentration 50 µM; temperature: 25 °C.
Protocol: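 Stopped-flow fluorescence quench assay: ANTS-loaded DC22:1PC large unilamellar vesicles doped with gramicidin D (1:2000), 50 µM lipid, equilibrated 10 min with 10 µM drug (0.1% DMSO), mixed with Tl+ quench buffer at 25°C. Initial quench rate (Tl+ influx) was fitted with a modified stretched exponential and normalised to the no-drug control rate (NormRate); duplicates from two independent LUV preparations (triplicates for 7 drugs).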

| SMILES | initial Tl+ fluorescence quench rate |
| --- | --- |
| c1ccc2c(c1)CN(CC1CC1)CC1(CCN(Cc3c[nH]c4cnccc34)CC1)O2 | 1.06 (inactive) |
| COc1ccccc1[C@H](C)NCC(=O)Nc1cc(C(F)(F)F)ccc1Cl | 1.17 (inactive) |
| CC[C@H](CO)NCCN[C@H](CC)CO | 1.02 (inactive) |
| O=C(Nc1nc(-c2ccccn2)cs1)[C@H]1C[C@@H]1c1ccccc1F | 1.41 (inactive) |
| CO[C@H]1/C=C/O[C@@]2(C)Oc3c(C)c(O)c4c(O)c(/c(=C/NN5CCN(C)CC5)c(O)c4c3C2=O)=N\C(=O)/C(C)=C\C=C/[C@H](C)[C@H](O)[C@@H](C)[C@@H](O)[C@@H](C)[C@H](OC(C)=O)[C@@H]1C | 1.34 (inactive) |
| OCc1ccc(-c2cncc(Nc3cccc(Cl)c3)c2)cc1 | 2.64 (active) |
| COc1ccc(-c2onc(C(F)(F)F)c2-c2ccc(Cl)cc2)c(O)c1 | 1.38 (inactive) |
| OCCc1ccc(Nc2nccc(-c3nnc4ccccn34)n2)cc1 | 1.01 (inactive) |
| O=C(OCc1ccccc1)N1CCC(c2cc(-c3ccncc3)c(-c3ccc(F)cc3)[nH]2)CC1 | 2.36 (active) |
| COc1cccc(OCC(=O)c2ccc(Br)cc2)c1 | 1.06 (inactive) |
| COc1cc(OC)cc(C(=O)NC[C@@H]2Cc3cc(Cl)cc(-c4ccncc4)c3O2)c1 | 2.47 (active) |
| Cc1nc(-c2ccccn2)nc(N(C)CCc2ccccc2)c1Cl | 2.23 (active) |
| Cc1nn(C(=O)Nc2cccc(C(F)(F)F)c2)c(C)c1Sc1ncccn1 | 2 (active) |
| COc1ccc2nc(C)cc(OCC(=O)NCc3ccccc3)c2c1 | 1.06 (inactive) |
| CNC(=O)c1nn(C)c2c1C(C)(C)Cc1cnc(Nc3ccc(N4CCN(C)CC4)cc3)nc1-2 | 1.04 (inactive) |
| CCN(CC)CCCN1CCN(C(=O)c2cccc(-c3noc(C(F)(F)F)n3)c2)CC1 | 1.25 (inactive) |
| Cc1ccc2nc(Cl)c(CNCc3cccs3)cc2c1 | 1.03 (inactive) |
| CS(=O)(=O)c1ccccc1C(=O)N(Cc1ccccc1)c1ccccc1 | 1.09 (inactive) |
| CC(=O)Nc1ccc(-c2noc(C[C@@H]3CCCN(Cc4cccc(F)c4C)C3)n2)cc1 | 1.29 (inactive) |
| CNC(=O)c1cc(S(=O)(=O)N2CCN(c3ccccn3)CC2)cs1 | 1.07 (inactive) |
| c1cncc(NCc2ccc(-c3cc4ccncc4cc3OC3CCNCC3)s2)c1 | 1.32 (inactive) |
| CC(C)(C)OC(=O)N1CCC(Cn2nc(-c3cnc4ccccc4c3)c3c(N)ncnc32)CC1 | 1.57 (active) |
| Cc1nc(-c2ccccn2)nc(N2CC[C@@H](Cc3ccccc3)C2)c1Cl | 3.57 (active) |
